Data reported in ChEMBL document CHEMBL4296182, “CO-ADD screening of NIH NCI Diversity Set V”.
For part of these data: Results with a measured potency or affinity are listed apart.

Experiments:
[1] = system: Staphylococcus aureus; test: Antibacterial activity against Staphylococcus aureus MRSA ATCC 43300 (CO-ADD:GP_020); MIC in CAMBH media using NBS plates, by Resazurin F(560/590); format: functional; conditions: Concentration 20 uM, ASSAY_TEST Inhibition of Bacterial Growth, detection method Resazurin, Fluorescence (ex560/em590), MEDIA CAMHB, plate type 384well, CORNING #3640, time 18 hr
[2] = system: Acinetobacter baumannii; test: Antibacterial activity against Acinetobacter baumannii ATCC 19606 (CO-ADD:GN_034); MIC in CAMBH media using NBS plates, by Resazurin F(560/590); format: functional; conditions: Concentration 20 uM, ASSAY_TEST Inhibition of Bacterial Growth, detection method Resazurin, Fluorescence (ex560/em590), MEDIA CAMHB, plate type 384well, CORNING #3640, time 18 hr
[3] = system: Escherichia coli; test: Antibacterial activity against Escherichia coli ATCC 25922 (CO-ADD:GN_001); MIC in CAMBH media using NBS plates, by Resazurin F(560/590); format: functional; conditions: Concentration 20 uM, ASSAY_TEST Inhibition of Bacterial Growth, detection method Resazurin, Fluorescence (ex560/em590), MEDIA CAMHB, plate type 384well, CORNING #3640, time 18 hr
[4] = system: Klebsiella pneumoniae; conditions: Concentration 20 uM; ASSAY_TEST Inhibition of Bacterial Growth; detection method Absorption (OD600); MEDIA CAMHB; plate type 384well; NBS; CORNING #3640; time 18 hr
[5] = system: Candida albicans; conditions: 20 µM
[6] = system: Cryptococcus neoformans; conditions: Concentration 20 uM; ASSAY_TEST Inhibition of Fungal Growth; detection method Resazurin; Absorption (OD600-OD570); plate type 384well; NBS; CORNING #3640

SMILES	Inhibition [1]	Inhibition [2]	Inhibition [3]	Inhibition [4]	Inhibition [5]	Inhibition [6]
c1ccc(Sc2ncnc3ccccc23)cc1	3.09%	-14.3%	12.91%	8.16%	2.99%	-14.16%
CS(=O)(=O)O.OC(c1cc(C(F)(F)F)nc2c(Cl)cc(Cl)cc12)C1CCCCN1 (stereo not given)	10.44%	6.66%	19.86%	9.3%	1%	-0.51%
Cn1c2c(c(=O)n(C)c1=O)NC1(N2)C(=O)Nc2ccccc21 (stereo not given)	7.94%	-15.14%	2.31%	1.11%	4.78%	-2.52%
COc1ccc(C(=S)N2CCN(c3cccc(Cl)c3)CC2)cc1	13.14%	2%	3.07%	17.03%	9.51%	-10.07%
O=c1c(-c2ccc(O)cc2)coc2cc(O)cc(O)c12 [GENISTEIN]	3.06%	1.42%	2.99%	22.48%	6.45%	-7.01%
Nc1ccc(C(=O)c2cccs2)cn1	33.76%	0%	26.4%	9.25%	8.82%	-0.14%
CC1(C)N=C(N)N=C(NCCCOc2ccc([N+](=O)[O-])cc2)N1.CCS(=O)(=O)O	25.11%	-9.38%	11.82%	18.17%	-1.81%	-10.08%
CC(=O)O.COc1ccc2nccc(/C=C/c3ccnc4ccc(OC)cc34)c2c1	1.03%	-11.4%	10.64%	6.2%	5.73%	-5.13%
CC1(C)C2CCC(CN=C(N)CSS(=O)(=O)O)C1C2 (stereo not given)	18.41%	14.08%	1.93%	19.04%	-2.77%	-13.54%
O=C(Nc1ccc(Oc2ccc(NC(=O)Nc3ccc([N+](=O)[O-])cc3)cc2)cc1)Nc1ccc([N+](=O)[O-])cc1	16.59%	-20.31%	13.56%	15.1%	1.13%	-4.65%
CC12CCC(C1)C(C)(C)C2OC(=O)c1ccccc1C(=O)O (stereo not given)	7.81%	-7.81%	-3.09%	22.55%	4.22%	-18.67%
COC(=O)[C@H]1[C@H]2C[C@@H]3c4[nH]c5cc(OC)ccc5c4CCN3C[C@H]2C[C@@H](OC(=O)CC(C)=O)[C@@H]1OC	16.88%	-0.32%	11.28%	5.93%	-0.86%	-1.53%
COc1ccc(-c2cc3ccccc3[nH]2)cc1	28.13%	-0.84%	12.2%	0.29%	-0.93%	-13.44%
CN(C)c1ccc(/C=C2/C=C(c3ccc4c(c3)CCCC4)OC2=O)cc1	19.91%	-7.24%	16.55%	6.65%	4.35%	1.53%
Cc1cc(-c2ccc(N3C(=O)CC4(CCCC4)C3=O)c(C)c2)ccc1N1C(=O)CC2(CCCC2)C1=O	2.65%	-13.47%	9.87%	-0.13%	4.32%	-5.08%
O=C1c2ccccc2C(=O)c2c(Nc3ccc(CCO)cc3)ccc(O)c21	19.9%	1.68%	9.39%	4.66%	-0.52%	-4.75%
CC1CN(CCN2CC(C)N(C=O)CC2C)C(C)CN1C=O (stereo not given)	-7.66%	-6.52%	-13.71%	5.89%	1.99%	25.73%
O=C1c2cccc3cc([N+](=O)[O-])cc(c23)C(=O)N1CCN1CCCC1 [PINAFIDE]	-1.04%	10.65%	-8.19%	5.33%	0.21%	-7.33%
CC12CCC(C(NC(=S)NN)C1=O)C2(C)C (stereo not given)	2.53%	-10.15%	7.86%	9.19%	1.53%	-9.53%
CCOC(=O)Nc1c(Cl)n(C)c(=O)n(C)c1=O	-8.24%	9.75%	-16.55%	17.7%	6.3%	20.83%
